From the supplement of paper PMC10849652 come the findings set out here.

Of roughly 7,900 targets only a part is listed; those with a hit were picked by preference. About 0.6% of all pairs of compound and target were hits.

UniProt Q8NDI1, sequence (Q8NDI1 whole entry, looked up): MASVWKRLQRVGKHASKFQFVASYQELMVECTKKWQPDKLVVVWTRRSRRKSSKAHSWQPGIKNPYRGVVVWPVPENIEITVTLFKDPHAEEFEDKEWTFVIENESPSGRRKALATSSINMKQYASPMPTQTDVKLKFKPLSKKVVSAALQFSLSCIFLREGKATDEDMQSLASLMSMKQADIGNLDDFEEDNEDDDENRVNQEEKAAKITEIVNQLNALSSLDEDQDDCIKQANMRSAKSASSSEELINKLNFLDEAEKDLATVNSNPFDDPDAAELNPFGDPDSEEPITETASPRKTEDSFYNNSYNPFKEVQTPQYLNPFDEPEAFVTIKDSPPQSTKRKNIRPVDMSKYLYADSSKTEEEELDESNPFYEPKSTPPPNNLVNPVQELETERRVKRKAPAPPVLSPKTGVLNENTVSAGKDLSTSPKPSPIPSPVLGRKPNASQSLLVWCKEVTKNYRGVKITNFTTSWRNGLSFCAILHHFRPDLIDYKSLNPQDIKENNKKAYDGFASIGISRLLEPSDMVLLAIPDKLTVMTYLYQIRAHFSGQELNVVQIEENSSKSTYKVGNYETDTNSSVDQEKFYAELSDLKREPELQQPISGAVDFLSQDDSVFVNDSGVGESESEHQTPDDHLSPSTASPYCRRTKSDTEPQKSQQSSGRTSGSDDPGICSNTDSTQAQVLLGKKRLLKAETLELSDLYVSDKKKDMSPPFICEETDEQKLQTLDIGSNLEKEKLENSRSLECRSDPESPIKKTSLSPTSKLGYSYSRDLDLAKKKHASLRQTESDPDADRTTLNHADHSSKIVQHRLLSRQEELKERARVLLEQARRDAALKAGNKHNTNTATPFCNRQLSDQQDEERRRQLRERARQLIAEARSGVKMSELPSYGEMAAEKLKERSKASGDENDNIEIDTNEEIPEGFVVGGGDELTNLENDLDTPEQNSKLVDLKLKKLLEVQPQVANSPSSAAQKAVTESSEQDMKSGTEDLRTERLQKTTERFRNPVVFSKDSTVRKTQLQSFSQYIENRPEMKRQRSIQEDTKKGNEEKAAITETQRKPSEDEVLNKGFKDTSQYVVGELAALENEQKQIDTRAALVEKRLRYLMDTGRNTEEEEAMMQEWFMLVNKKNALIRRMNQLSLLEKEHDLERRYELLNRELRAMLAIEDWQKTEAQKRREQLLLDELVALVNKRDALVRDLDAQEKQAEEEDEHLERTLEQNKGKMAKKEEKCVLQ
UniProt Q2TBE0, sequence (Q2TBE0 whole entry, looked up): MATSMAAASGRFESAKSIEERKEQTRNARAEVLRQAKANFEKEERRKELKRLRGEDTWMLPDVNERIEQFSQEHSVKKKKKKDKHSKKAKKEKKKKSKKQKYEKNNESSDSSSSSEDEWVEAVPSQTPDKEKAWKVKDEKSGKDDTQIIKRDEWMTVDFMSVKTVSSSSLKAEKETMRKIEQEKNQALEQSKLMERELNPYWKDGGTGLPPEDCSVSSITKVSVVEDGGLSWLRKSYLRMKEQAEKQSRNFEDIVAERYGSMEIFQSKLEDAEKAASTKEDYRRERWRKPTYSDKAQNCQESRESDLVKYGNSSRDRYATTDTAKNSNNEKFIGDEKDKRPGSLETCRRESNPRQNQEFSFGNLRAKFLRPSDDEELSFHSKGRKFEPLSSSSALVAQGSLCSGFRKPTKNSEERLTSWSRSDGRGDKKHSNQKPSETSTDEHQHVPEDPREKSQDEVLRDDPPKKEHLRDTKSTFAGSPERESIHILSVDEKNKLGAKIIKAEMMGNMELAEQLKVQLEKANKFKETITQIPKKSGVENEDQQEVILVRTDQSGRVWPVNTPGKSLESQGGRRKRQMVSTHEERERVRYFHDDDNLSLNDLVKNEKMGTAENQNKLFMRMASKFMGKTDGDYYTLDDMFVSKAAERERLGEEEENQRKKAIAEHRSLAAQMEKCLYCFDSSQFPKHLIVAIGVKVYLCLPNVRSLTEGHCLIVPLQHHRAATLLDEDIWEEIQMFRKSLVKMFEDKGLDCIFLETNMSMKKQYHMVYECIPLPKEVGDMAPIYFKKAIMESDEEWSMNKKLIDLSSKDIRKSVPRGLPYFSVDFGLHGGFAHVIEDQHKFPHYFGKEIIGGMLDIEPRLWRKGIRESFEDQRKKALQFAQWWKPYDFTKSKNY
UniProt Q96GQ7, sequence (Q96GQ7 whole entry, looked up): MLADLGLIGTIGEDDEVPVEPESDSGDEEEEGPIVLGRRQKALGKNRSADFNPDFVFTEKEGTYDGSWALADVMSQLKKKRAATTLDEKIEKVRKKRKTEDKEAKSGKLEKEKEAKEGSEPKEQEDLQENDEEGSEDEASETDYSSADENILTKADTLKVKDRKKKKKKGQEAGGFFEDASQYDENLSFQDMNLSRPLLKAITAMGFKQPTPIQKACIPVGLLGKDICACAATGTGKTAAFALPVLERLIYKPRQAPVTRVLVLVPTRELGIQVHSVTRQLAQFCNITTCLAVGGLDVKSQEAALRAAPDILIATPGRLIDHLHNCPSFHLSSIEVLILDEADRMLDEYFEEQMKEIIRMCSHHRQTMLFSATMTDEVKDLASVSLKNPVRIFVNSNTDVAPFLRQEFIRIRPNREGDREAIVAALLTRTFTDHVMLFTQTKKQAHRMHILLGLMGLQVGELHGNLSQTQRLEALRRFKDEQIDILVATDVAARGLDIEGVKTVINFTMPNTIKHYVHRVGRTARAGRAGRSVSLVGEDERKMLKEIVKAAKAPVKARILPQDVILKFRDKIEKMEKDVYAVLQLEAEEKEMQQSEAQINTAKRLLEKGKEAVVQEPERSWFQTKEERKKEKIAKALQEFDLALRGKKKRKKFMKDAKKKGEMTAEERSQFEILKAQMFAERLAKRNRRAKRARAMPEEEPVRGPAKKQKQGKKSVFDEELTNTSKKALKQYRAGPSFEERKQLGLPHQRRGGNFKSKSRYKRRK
UniProt P32519, sequence (P32519 whole entry, looked up): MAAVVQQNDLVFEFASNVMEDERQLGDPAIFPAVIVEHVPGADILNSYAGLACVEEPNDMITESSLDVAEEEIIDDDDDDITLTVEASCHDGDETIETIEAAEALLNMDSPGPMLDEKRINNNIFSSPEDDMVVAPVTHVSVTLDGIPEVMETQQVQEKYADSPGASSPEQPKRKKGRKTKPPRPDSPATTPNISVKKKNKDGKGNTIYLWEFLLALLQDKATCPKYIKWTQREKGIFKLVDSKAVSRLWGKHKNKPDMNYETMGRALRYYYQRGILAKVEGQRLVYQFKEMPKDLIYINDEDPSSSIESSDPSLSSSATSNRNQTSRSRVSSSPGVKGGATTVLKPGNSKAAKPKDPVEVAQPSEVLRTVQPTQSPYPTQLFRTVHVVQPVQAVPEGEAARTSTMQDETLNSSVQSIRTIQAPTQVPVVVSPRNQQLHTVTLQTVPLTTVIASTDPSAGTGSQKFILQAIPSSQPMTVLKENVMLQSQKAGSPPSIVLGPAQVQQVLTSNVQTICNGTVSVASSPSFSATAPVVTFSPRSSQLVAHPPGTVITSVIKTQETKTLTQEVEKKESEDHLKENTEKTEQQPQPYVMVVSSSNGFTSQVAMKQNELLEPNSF
UniProt Q96G46, sequence (Q96G46 whole entry, looked up): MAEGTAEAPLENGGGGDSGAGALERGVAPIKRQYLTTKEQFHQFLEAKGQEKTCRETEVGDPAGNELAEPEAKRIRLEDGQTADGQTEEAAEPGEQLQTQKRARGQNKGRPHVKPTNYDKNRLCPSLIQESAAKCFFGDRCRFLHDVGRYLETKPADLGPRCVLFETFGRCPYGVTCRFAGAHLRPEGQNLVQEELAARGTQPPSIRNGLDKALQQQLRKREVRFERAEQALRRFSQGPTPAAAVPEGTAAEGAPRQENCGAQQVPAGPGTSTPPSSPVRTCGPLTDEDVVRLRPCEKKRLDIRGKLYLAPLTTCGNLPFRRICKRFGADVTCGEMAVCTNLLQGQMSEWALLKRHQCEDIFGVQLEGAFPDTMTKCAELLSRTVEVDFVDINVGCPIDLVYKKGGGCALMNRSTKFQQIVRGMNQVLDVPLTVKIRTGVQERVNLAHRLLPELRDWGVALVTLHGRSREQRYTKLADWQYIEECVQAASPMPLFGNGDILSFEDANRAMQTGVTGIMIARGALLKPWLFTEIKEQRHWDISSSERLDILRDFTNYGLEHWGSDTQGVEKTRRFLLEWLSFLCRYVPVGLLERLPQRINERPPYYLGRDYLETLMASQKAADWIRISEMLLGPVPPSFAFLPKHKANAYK
UniProt Q9Y6B2, sequence (Q9Y6B2 whole entry, looked up): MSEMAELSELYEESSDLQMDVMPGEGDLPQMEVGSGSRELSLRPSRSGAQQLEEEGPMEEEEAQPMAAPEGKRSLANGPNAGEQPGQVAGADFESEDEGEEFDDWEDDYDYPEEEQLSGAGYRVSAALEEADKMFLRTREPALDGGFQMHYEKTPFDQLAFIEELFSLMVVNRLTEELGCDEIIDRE
UniProt P25774, sequence (P25774 whole entry, looked up): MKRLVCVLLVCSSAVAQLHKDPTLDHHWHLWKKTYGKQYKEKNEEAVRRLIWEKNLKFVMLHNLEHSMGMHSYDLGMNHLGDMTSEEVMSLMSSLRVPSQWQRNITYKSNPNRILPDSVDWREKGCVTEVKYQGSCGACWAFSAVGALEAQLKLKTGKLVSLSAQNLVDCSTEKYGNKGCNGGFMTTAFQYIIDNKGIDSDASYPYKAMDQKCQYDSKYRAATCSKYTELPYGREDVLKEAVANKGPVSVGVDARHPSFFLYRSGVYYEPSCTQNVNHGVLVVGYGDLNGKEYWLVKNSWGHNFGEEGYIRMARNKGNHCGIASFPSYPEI
UniProt Q4LDG9, sequence (Q4LDG9 whole entry, looked up): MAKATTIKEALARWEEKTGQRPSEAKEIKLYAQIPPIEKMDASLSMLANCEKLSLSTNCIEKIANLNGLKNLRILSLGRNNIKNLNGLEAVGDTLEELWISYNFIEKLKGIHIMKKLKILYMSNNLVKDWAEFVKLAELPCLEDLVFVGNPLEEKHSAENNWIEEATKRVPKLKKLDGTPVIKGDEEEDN

Compound in the first test: Cc1sc2c(c1C)C(c1ccc(Cl)cc1)=N[C@@H](CC(=O)OC(C)(C)C)c1nnc(C)n1-2
The test is described as follows: log2 fold change, soluble protein after heating vs DMSO (PISA); higher = thermal stabilisation; K562 cells, 10 uM, 30 min; active = over 0.2 and 3.5 SD of the protein, either way, in both replicates (recomputed). In short, it runs like this:
(§1)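 Aliquots of K562 cells (2×10^6 cells/mL) treated with 10 μM compound for 30 min were heated for 3 min over 48°C-58°C. After pooling and extraction in PBS with 0.5% NP-40 at 4°C, soluble protein from a 21,000xg, 90 min spin was quantified by TMTpro 16plex LC-MS/MS with channel sums equalised. Thermal stability is expressed against control samples, from duplicates, as a log2 fold change.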
With EHBP1 (UniProt Q8NDI1), the log2 fold change is 0.041 (inactive).
The same measure, in the same setting: the same measure for EID1 (UniProt Q9Y6B2): -0.135 (inactive).
The same measure, in the same setting: next, DENND1A isoform 6 (UniProt Q8TEH3): 0.284 (inactive).
As for FADS1 (UniProt F5GYH4), the log2 fold change was -0.036 (inactive).

Compound in the next test: c1ccc([C@@H]2C[C@H]2NC2CCNCC2)cc1
The test is described as above. In short, it runs like this:
as §1
Turning to DBNL (UniProt Q9UJU6), the log2 fold change is -0.099 (inactive).
The same measure, in the same setting: the same measure for F2RL3 (UniProt Q96RI0): 0.032 (inactive); for DHRS13 (UniProt Q6UX07): -0.14 (inactive); for EIF4G1 (UniProt Q04637): -0.028 (inactive).
As for DNM2 isoform 4 (UniProt P50570), the log2 fold change is -0.022 (inactive).
For the target FAM117B (UniProt Q6P1L5), the log2 fold change was -0.024 (inactive).
Still for that read-out and setting: next, DNAL1 (UniProt Q4LDG9): 0.03 (inactive); CWF19L2 (UniProt Q2TBE0): 0.135 (inactive).
As to ELOVL7 (UniProt A1L3X0), the log2 fold change was -0.01 (inactive).
As for EEF2K (UniProt O00418), the log2 fold change was -0.082 (inactive).
Same read-out and setting: next, FAM3A (UniProt P98173): -0.014 (inactive); DDX27 (UniProt Q96GQ7): -0.046 (inactive).
In the case of DLK1 (UniProt P80370), the log2 fold change is 0.051 (inactive).
EDRF1 (UniProt Q3B7T1): the log2 fold change is -0.061 (inactive).
The same measure, in the same setting: next, ELAC1 (UniProt Q9H777): 0.059 (inactive); DYNC1I2 isoform 2 (UniProt Q13409): 0.14 (inactive); ELF1 (UniProt P32519): 0.007 (inactive).
On the same count and under the same terms, the same measure for DCP2 (UniProt Q8IU60): 0.068 (inactive).
The same measure, in the same setting: the same measure for DUS3L (UniProt Q96G46): 0.007 (inactive); for CTSS (UniProt P25774): 0.037 (inactive); for EIF2AK3 (UniProt Q9NZJ5): 0.059 (inactive).
As to CYB561A3 isoform 2 (UniProt Q8NBI2), the log2 fold change is 0.002 (inactive).
The same measure, in the same setting: next, EHBP1 (UniProt Q8NDI1): 0.229 (inactive).
